Our source for the outcome and AC50 values is PubChem BioAssay (EPA / NIEHS).

Each structure is given as a SMILES string. A structure can be active in one record and inactive in another. Calls of active or inactive are those of the source. The calls were made as follows: active = hit-call score of the fitted dose curve at least 0.9, where 1 is the maximum; inactive = score below 0.9.

The test is described as follows: CCTE_Shafer_MEA_acute_per_network_burst_spike_number_mean: CCTE's Neural Acute Assay for Average Number of Spikes in a Network Burst, Shafer Lab (AID 2284019). As to the method:
CCTE_Shafer_MEA_acute assay is conducted using Axion Biosystems 48 well microelectrode array (MEA) plates and Maestro recording system. Each well of the MEA plate contains a grid of 16 microelectrodes embedded in the culture surface. Electrically active cells, such as neurons, can be cultured over the electrodes, and electrical activity in these cells can be recorded extracellularly. The spontaneous firing of neurons is captured from each electrode on a microsecond timescale providing both temporally and spatially precise data. […] The CCTE_Shafer_MEA_acute assay uses primary cultures of rat cortical neurons. As these cultures mature over time, neural networks develop functional activity and form cohesive networks in which electrical activity can be highly coordinated. Baseline 40-minute recordings are made on days post-plating 13 or 15, followed by a secondary 40-minute recording after chemical exposure.CCTE_Shafer_MEA_acute_per_network_burst_spike_number_mean is a component of the CCTE_Shafer_MEA_acute assay. It measures the average number of spikes (action potential firings) in a network burst (temporally-clustered group of spikes across multiple electrodes) as the total number of spikes in a network burst divided by the number of network bursts during a recording in a microelectrode array (MEA) using Axion Biosystems Maestro 768 channel amplifier with the AxIS adaptive spike detector. The recordings before and after chemical treatment are used to calculate a percent change in the mean number of spikes in a network burst in each well.Data from the assay component CCTE_Shafer_MEA_acute_per_network_burst_spike_number_mean was analyzed into 1 assay endpoint. This assay endpoint, CCTE_Shafer_MEA_acute_per_network_burst_spike_number_mean, was analyzed in the negative analysis fitting direction relative to DMSO as the negative control and baseline of activity. Using a type of functional reporter, gain or loss-of-signal activity can be used to understand electrical activity.
Spontaneous activity in the cortical cultures was recorded using an Axion Biosystems Maestro 768 channel amplifier and Axion Integrated Studios (AxIS) v1.8 (or later) software. The amplifier recorded from all channels simultaneously (gain = 1200 x; sampling rate = 12.5 kHz/channel): raw signals were filtered with a Butterworth band-pass filter (300-5000 Hz), which filters out slower local field potentials leaving only fast potentials, i.e., "spikes", arising from extracellular currents associated with action potentials (Pine 2006; Wheeler and Nam 2011). On-line spike detection of filtered signals was conducted with the AxIS adaptive spike detector, using a threshold of 8x the root mean squared (rms) noise on each channel. Any electrodes with rms noise levels greater than 5 uV were grounded (e.g., no data were recorded). Once grounded, an electrode was grounded for the duration of the experiment. All recordings were conducted at 37 C. Wells were deemed usable if on the day of the exposure >/= 10 electrodes were active (defined as >/= 5 spikes/min). On DIV 13 or 15, a minimum of three wells from one cortical culture preparation were treated with each compound (0.03-40 uM). Prior to recording baseline activity, each mwMEA plate was placed in the Maestro at 37 C and allowed to sit for 20 min while firing rates stabilized. Baseline activity (40 min) was recorded before the addition of each compound. An additional 40 min of spontaneous activity was recorded in the presence of each compound. Changes in network parameters relative to baseline were assessed following compound treatment.
As to `CC1(C)[C@H](C=C(Cl)Cl)[C@@H]1C(=O)O[C@@H](C#N)c1cccc(Oc2ccccc2)c1`, the compound was classed as inactive. Consider `O=c1c2ccccc2c(=O)c2c1cc(Cl)c1[nH]c3c([nH]c12)c(Cl)cc1c(=O)c2ccccc2c(=O)c13`, for which the outcome was inactive.

Regarding `CCCC[N+](CCCC)(CCCC)CCCC`, the compound was called inactive.

A word on the AC50: it is the concentration giving half of the maximal activity seen. Turning to `O=[N+]([O-])O`, the AC50 is 3 nM (active) and the compound was classed as inactive. In the case of `[Cd+2].[Cl-].[Cl-]`, the compound was classed as inactive. With `CC1(C)[C@@H](C=C(Cl)Cl)[C@@H]1C(=O)O[C@@H](C#N)c1ccc(F)c(Oc2ccccc2)c1`, the AC50 is 1280 nM (active). With `C#CCN(C)[C@H](C)Cc1ccccc1`, the call was inactive. As for `c1cc[n+]2c(c1)-c1cccc[n+]1CC2`, the compound was classed as inactive. Still for that read-out and setting: to `CP(=O)(O)CC[C@H](N)C(=O)O` belongs “inactive”; to `CP(=O)(O)CCC(N)C(=O)O` (stereo unspecified), “inactive”. Regarding `CC1(C)[C@H](C(=O)O[C@H](C#N)c2cccc(Oc3ccccc3)c2)[C@@H]1C=C(Br)Br`, the half-maximal activity concentration (AC50) is 1500 nM (active). For `Cc1ccc(OP(=O)(Oc2ccc(C)cc2)Oc2ccc(C)cc2)cc1` (tested in a mixture with another compound), the AC50 is 3400 nM (active). `Oc1ccc(C2(c3ccc(O)cc3)c3ccccc3-c3ccccc32)cc1`: the outcome was inactive. On to `COc1ccc(CO)cc1`, for which the AC50 is 25400 nM (active). `O=C(O)CNCP(=O)(O)O`: the compound was classed as inactive.
